# Compound activity deposited in PubChem BioAssay by National Center for Advancing Translational Sciences (NCATS).
# Compounds with a hit are over-represented: about 11% of the library has one in this group of screens.
# IL-1B inflam inh – blocks inflammasome-driven IL-1 beta release. THP-1 LPS/ATP IL-1B secretion, AlphaLISA, 16 h; stronger effect = lower value. activity change, % at 57.5 µM. 360,000 tested, 4.7% active. AID 743279; in the data active means activity change below about -50%; inconclusive means mostly about -30% to -49%
#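 THP-1 cells pretreated 1 hr with compounds (up to 57.5 uM final), then stimulated with LPS (250 ng/mL final) plus ATP (1.25 mM final); secreted IL-1B measured by AlphaLISA after 16 hr, decreased signal indicating inhibition.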
# VP16 counter – inhibits Gal4-VP16 luciferase reporter, ROR gamma counter-screen; 310,000 tested, 3.5% active; Potency, µM (highest dose often 53.6 µM), hits mostly inhibitors; Drosophila S2 Gal4-VP16 UAS-luciferase, luminescence, 20 h;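 further: Gal4-VP16 expression switched on by copper sulfate through the metallothionein promoter; nearly all actives have a fitted effect of over 50% in size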
# RORgamma inh – ROR gamma (mouse) transcription inhibition; Drosophila S2 Gal4-RORgamma UAS-luciferase reporter, 20 h; Potency, µM (series often up to 53.6 µM), actives largely listed as inhibitors; P51450; 310,000 tested, 5.4% active; further: nearly all actives have a fitted effect of over 60% in size
# Target sequence (P51450 whole entry, looked up, the tested form may be a part): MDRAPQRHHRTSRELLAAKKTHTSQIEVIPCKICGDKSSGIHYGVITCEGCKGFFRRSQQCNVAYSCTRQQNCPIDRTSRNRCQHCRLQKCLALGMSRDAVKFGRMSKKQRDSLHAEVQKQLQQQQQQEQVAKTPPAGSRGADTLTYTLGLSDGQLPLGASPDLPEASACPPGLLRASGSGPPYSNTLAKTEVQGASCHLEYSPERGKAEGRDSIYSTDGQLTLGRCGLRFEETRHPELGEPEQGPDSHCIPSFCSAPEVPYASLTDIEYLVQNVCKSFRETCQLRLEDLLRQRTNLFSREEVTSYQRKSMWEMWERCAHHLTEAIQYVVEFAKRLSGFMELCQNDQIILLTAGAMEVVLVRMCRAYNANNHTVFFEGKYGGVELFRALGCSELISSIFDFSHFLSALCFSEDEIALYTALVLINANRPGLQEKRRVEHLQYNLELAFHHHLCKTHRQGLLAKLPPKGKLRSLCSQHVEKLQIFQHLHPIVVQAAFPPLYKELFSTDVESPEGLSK
#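 In this cell-based reporter format, copper sulfate (700 uM final) drives Gal4–ROR gamma fusion expression from a metallothionein promoter in Drosophila Schneider cells; compounds preincubated 1 hr, reporter read after 20 hr at ambient temperature.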
# MCF10A rerep – DNA re-replication induction in MCF 10a cells; MCF 10A DNA re-replication, Hoechst nuclear intensity, 48 h; Potency, µM (doses to about 46.1 µM), hits mostly activators; 350,000 tested, 2.9% active; AID 624296; further: nearly all actives have a fitted effect of over 50% in size
# SW480 rerep – inducers of DNA re-replication in SW480 colon cancer cells; SW480 DNA re-replication, Hoechst DNA content imaging, 48 h; Potency, µM (top dose mostly 46.1 µM), usual class: activators; 340,000 tested, 1.8% active; AID 624297; further: nearly all actives have a fitted effect of over 55% in size
#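 DNA re-replication was detected as more nuclei of elevated Hoechst intensity after 48 hr exposure to compound (23 nL pinned per well of 250 cells).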
# A number is an active result; i = inactive; ? = inconclusive; nt = no result given; [ ] = remark or other dose. Unless noted, the call rests on the fitted dose curve; in most records, active means well fitted curve in the direction sought with a large enough effect; inconclusive means small, poorly fitted or top-dose-only effect, or another doubt; inactive means no such curve, though single readings can be large; an effect the other way counts as inactive or inconclusive.
SMILES,IL-1B inflam inh,VP16 counter,RORgamma inh,MCF10A rerep,SW480 rerep
C[C@H]1CN([C@@H](C)CO)C(=O)c2cc(Br)cnc2O[C@@H]1CN(C)S(=O)(=O)c1cn(C)cn1,i,nt,nt,nt,nt
CC(=O)OCC1=C[C@@H]2OC(=O)C3=CO[C@@H](O[C@@H]4O[C@H](CO)[C@@H](O)[C@H](O)[C@H]4O)[C@H]1[C@@H]32,i,nt,nt,i,i
N[C@@H](Cc1cnc[nH]1)C(=O)Nc1ccc2ccccc2c1,i,nt,nt,?,?
Cc1ccnc(NC(=S)NC(=O)c2ccco2)c1,i,?,4.5µM,i,i
O=C(Nc1cccc(F)c1)C1CCCN(C(=O)c2ccc(Cl)cc2)C1 (centres undefined),i,nt,nt,i,i
O=C1[C@H]2[C@H]3[C@H](O)[C@H](O)C/C(=N/OCc4ccccc4)[C@@H]3CC[C@@H]2C(=O)N1c1cccc(Oc2ccccc2)c1,nt,i[10 µM],i[10 µM],nt,nt
Cc1cccc(NC(=O)c2ccc(C3SCC(=O)N3CCc3ccccc3)cc2)c1C (centres undefined),-68,i,i,?,i
C=C(C)COc1ccc(-c2[nH]ncc2Oc2ccc(OC)cc2)c(O)c1,i,?,13µM,?,i
Cc1ccc(C)c(S(=O)(=O)NCc2ccc(C(=O)N3CCC(Cc4ccccc4)CC3)cc2)c1,-57.5,i,i,i,i
COCCNC(=O)c1ccccc1NC(=O)Nc1ccccc1,-50,i,i,i,i
COC[C@@H](O)[C@@H](OC)[C@H](OC)[C@H](Cc1c(OC)cc(OC)cc1OC)OC,nt,i,i,nt,nt
CCn1c(-c2csc3c2CCC(C)C3)n[nH]c1=S (centres undefined),i,2.82µM,2µM,i,i
C[C@]12C=C[C@H](O)CC1=CCC1C2CC[C@@]2(C)C1CCC21OCCO1 (some centres undefined),i,nt,nt,20.6µM,?
COc1ccccc1NC(=O)C(C)OC(=O)CCNS(=O)(=O)c1ccc(C)c(C)c1 (centres undefined),i,nt,nt,i,i
CCOC(=O)c1c(C)oc2c1c(CN1CCN(C(=O)OCC)CC1)c(O)c1ccccc12,?,i,i,?,i
CCN1CCC2(CC1)N=C(c1ccc(F)cc1)C(=S)N2C(=O)c1ccc(C(C)(C)C)cc1,i,?,3.98µM,i,i
Cc1cccc(N=N/C(=C\O)C(=O)c2cccs2)c1,-67,i,i,?,i
CCNC(=S)NNC(=O)c1cc(-c2cc(C)ccc2C)nc2ccccc12,i,i,0.35µM,i,i
Cc1cc(S(=O)(=O)/N=C(\N)c2ccc(C(N)=O)cc2)cc(C)c1F,i,i,i,i,i
CCc1ccc(NC(=S)N(Cc2cccnc2)Cc2ccco2)cc1,-67,i,i,i,i
CCC(=O)NC1=C(C#N)C2(CCCC2)Cc2ccccc21,i,i,i,i,i
CCN(CC)c1ccc(/C=N/NC(=O)c2cnccn2)cc1,i,i,i,2.31µM,?
C=CCn1c(-c2ccc(OC)c(OC)c2)n[nH]c1=S,i,?,3.2µM,i,i
CN(Cc1ccc(F)cc1)Cc1nc(-c2cnccn2)no1,i,i,i,i,13µM
O=C(c1ccco1)N1CCN(c2ncnc3c2[nH]c2ccc(Br)cc23)CC1,?,?,i,?,i
SMILES,IL-1B inflam inh,VP16 counter,RORgamma inh,MCF10A rerep,SW480 rerep
COc1cc(C(=O)O/N=C2\C=CC(=O)C(C)=C2)cc(OC)c1OC,-72,5.6µM,5µM,?,5.8µM
COc1ccc([C@H]2C[C@@H](O)[C@H](n3cc(C4CC4)nn3)CN2C(=O)c2cccs2)cc1,i,nt,nt,nt,nt
COc1ccc(OC)c(C2C(C(=O)c3ccco3)=C(O)C(=O)N2CC2CCCO2)c1 (centres undefined),i,i,i,i,i
Clc1ccc(OCCN2CCCCC2)cc1Cl,i,i,i,?,i
CC(C)NC(=O)C1(C)CN(S(C)(=O)=O)CC(=O)N1CC(F)(F)F (centres undefined),i,nt,nt,nt,nt
COc1cc(C(c2c(C)[nH][nH]c2=O)c2c(C)[nH][nH]c2=O)ccc1OC(C)C,-70,i,i,?,?
CCOC(=O)NC(=O)COC(=O)CCCSc1nc2ccccc2s1,i,8.9µM,7.1µM,i,i
Cc1ccc(S(=O)(=O)N2C[C@H]3[C@H]4C(=O)N(c5ccccc5)C(=O)[C@H]4C[C@H](OC(=O)NC4CCCC4)[C@@]3(O)C2)cc1,i,nt,nt,nt,nt
COc1cc(NC(=O)c2ccccn2)cc(OC)c1OC,i,i,i,i,i
C=C(C)COc1ccc(-c2ncnc(C(F)(F)F)c2-c2ccccc2)c(O)c1,i,i,i,i,i
Cc1c(N2C(=O)/C(=C\C3CC=CCC3)SC2=S)c(=O)n(-c2ccccc2)n1C (centres undefined),-101,i[10 µM],?,?,i
